The record followed here is PubChem BioAssay.

SMILES strings stand for the structures. Active and inactive are the calls of the source. Unless noted, the rule behind the calls is not given here.

Assay [1] has as its system Wnt5a (protein binding on small-molecule microarray). Put plainly: Wnt5a binders on small-molecule microarray, primary screen, biophysical, 635/667 nm fluorescence (AID 1142).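 Note: fluorescence read at 667 nm with signal to noise per printed feature.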 The following applies: 635 nm fluorescence, higher = more signal.
The nature of assay [2]: cell viability in Huh7 cells, primary screen, cytotoxicity control for HCV replication inhibitor project, CellTiter-Glo luminescence, basal, 48 h (AID 1143).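 Note: Huh7 hepatoma cells carrying a hepatitis C replication reporter with no stimulus; test concentration not given here.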 The following applies: Huh7 HCV replicon, higher = more signal, called active from +8 up or from −8 down. Background: Cellular ATP, detected with luciferase, serves as a proxy for viable cell number.
Assay [3] can be described thus: P. aeruginosa biofilm formation inhibitors, primary screen, PAO1 strain, BacTiter-Glo luminescence, LB-PBS (AID 1144). The following applies: 12 h, higher = more signal.
Assay [4] in a line: CREB reporter modulators without forskolin, primary screen, cell-based, PC12, CRE-LacZ reporter, unstimulated (AID 1145). The following applies: no forskolin, luminescence, 4.5 h, higher = more signal, called active from +8 up or from −8 down.
A short description of assay [5]: CREB reporter modulators under forskolin, primary screen, cell-based, PC12, CRE-LacZ reporter, forskolin-stimulated (AID 1146).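 Note: PC12 cells with 6xCRE LacZ reporter stimulated by forskolin 10 µM; beta-galactosidase reporter signal reflecting CREB driven transcription.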 The following applies: luminescence, 4.5 h, higher = more signal, called active from +8 up or from −8 down.
Assay [6] has as its target Streptavidin (Streptomyces avidinii) (UniProt P22629). As to the kind of experiment: streptavidin binders on small-molecule microarray, primary screen, artefact control for SMM compound annotation, biophysical, 635/667 nm fluorescence (AID 1147).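 Note: signal reflects streptavidin binding to arrayed compounds as a control protein.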 The following applies: streptavidin binding, higher = more signal.
A short description of assay [7]: small-molecule binders of probe aInhba, primary screen, biochemical, small-molecule microarray, 635/667 nm fluorescence (AID 1148).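 Note: score merges 667nm spot fluorescence with signal-to-noise for antibody binding to printed compounds.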 The following applies: higher = more signal.
Assay [8] has as its target Torsin-1A (Homo sapiens) (UniProt O14656). Put plainly: torsin A binders from cell lysate, primary screen, small-molecule microarray, wild-type, 635/667 nm (AID 1149). The following applies: COS7 hTOR1A-WT lysate, 635 nm fluorescence, higher = more signal.
Assay [9] shares this target. Put plainly: small-molecule binders of mutant TOR1A in lysate, primary screen, cell lysate, small-molecule microarray, COS7 lysate, 635/667 nm fluorescence (AID 1150).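 Note: score pools 667 nm emission and signal to noise measuring lysate protein binding.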 The following applies: COS7 hTOR1A mutant lysate, 635 nm fluorescence, higher = more signal.
The test system of assay [10] is Sonic hedgehog protein (Shh). As to the kind of experiment: small-molecule binders of Shh protein, primary screen, biochemical, small-molecule microarray, 635/667 nm fluorescence (AID 1151).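 Note: Shh protein binding to compounds spotted on small-molecule microarray slides; score combines spot fluorescence intensity with signal-to-noise across triplicate slides.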 The following applies: small-molecule microarray binding, 635 nm fluorescence; higher = more signal.
A short description of assay [11]: E. coli DRC41 culture turbidity changes, primary screen, E. coli filamentation inducer project, strain DRC41, OD650, 48 h (AID 1152).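 Note: E. coli MC1000 strain DRC41 lacking acrAB efflux pump and sulA.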 The following applies: E. coli DRC41 (acrAB sulA), higher = more signal, called active from +8 up or from −8 down.
A short description of assay [12]: small-molecule binders of probe aLefty1, primary screen, biochemical, small-molecule microarray, 635/667 nm fluorescence (AID 1153).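 Note: score merges spot fluorescence with signal-to-noise ratio from the scanned slide images.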 The following applies: higher = more signal.
Assay [13] is described as follows: PSAC antagonists in infected red cells, primary screen, cell-based, P. falciparum Indochina, OD700, 1 h (AID 1154). The following applies: P. falciparum Indochina infected RBC osmotic lysis, higher = more signal, called active from +8 up or from −8 down.
Assay [14] in a line: PSAC antagonists in infected red cells, primary screen, cell-based, P. falciparum Indochina, OD700, 2 h (AID 1155).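 Note: lysis reports solute entry through the parasite surface anion channel PSAC; channel blockers reduce lysis of infected cells.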 The following applies: P. falciparum Indochina infected erythrocytes, osmotic lysis OD700; higher = more signal, called active from +8 up or from −8 down.
Assay [15] is described as follows: osmotic lysis modulators in infected erythrocytes, primary screen, PSAC antagonist project, cell-based, P. falciparum Indochina, OD700, 3 h (AID 1156). The following applies: higher = more signal, called active from +8 up or from −8 down.
Assay [16] in a line: PSAC antagonists in infected red cells, primary screen, cell-based, P. falciparum Indochina, OD700, 18 h (AID 1157). The following applies: P. falciparum Indochina infected erythrocytes, osmotic lysis OD700, 18 h; higher = more signal, called active from +8 up or from −8 down.
Assay [17] can be described thus: modulators of S6 phosphorylation in cells, primary screen, cell-based, A549, cytoblot, luminescence, serum-stimulated (AID 1158).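 Note: serum-stimulated A549 lung adenocarcinoma cells; signal is phosphorylated S6 detected by cytoblot immunostaining with HRP secondary.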 The following applies: A549 phospho-S6 cytoblot, 5 h, higher = more signal.
Assay [18] has as its target NADPH oxidase 2 (Homo sapiens) (UniProt P04839). Put plainly: NOX2-dependent H2O2 signal modulators, primary screen, NOX inhibitor project, cell-based, HEK293-NOX2, PMA-stimulated, Amplex Red fluorescence (AID 1159). Note: test concentration not given here. The following applies: 45 min, higher = more signal, called active from +8 up or from −8 down.
The target of assay [19] is NADPH oxidase 4 (Homo sapiens) (UniProt Q9NPH5). Put plainly: NOX4-dependent H2O2 signal modulators, primary screen, NOX inhibitor project, cell-based, HEK293-NOX4, tetracycline-induced, Amplex Red fluorescence (AID 1160). The following applies: 45 min, higher = more signal, called active from +8 up or from −8 down.
NADPH oxidase 4 (Homo sapiens), sequence (Q9NPH5 whole entry, looked up): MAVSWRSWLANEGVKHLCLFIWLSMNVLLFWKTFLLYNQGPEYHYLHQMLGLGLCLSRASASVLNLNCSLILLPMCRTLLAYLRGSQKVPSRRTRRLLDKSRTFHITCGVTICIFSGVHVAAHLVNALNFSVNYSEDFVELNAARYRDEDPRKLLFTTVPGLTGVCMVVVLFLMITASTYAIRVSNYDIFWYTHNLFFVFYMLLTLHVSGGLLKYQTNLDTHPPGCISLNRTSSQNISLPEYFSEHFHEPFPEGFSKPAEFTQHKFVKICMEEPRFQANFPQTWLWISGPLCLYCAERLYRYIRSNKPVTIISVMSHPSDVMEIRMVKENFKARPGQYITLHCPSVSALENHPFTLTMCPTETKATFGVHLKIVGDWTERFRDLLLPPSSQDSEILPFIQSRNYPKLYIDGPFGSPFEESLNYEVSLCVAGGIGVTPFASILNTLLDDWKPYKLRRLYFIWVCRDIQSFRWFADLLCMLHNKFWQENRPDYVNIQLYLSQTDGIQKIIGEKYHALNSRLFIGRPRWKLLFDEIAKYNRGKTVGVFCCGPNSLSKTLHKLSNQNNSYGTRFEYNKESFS
The target of assay [20] is NADPH oxidase 5 (Homo sapiens) (UniProt Q96PH1). Put plainly: NOX5-dependent H2O2 signal modulators, primary screen, NOX inhibitor project, cell-based, HEK293-NOX5, Amplex Red fluorescence (AID 1161). The following applies: HEK293-NOX5, ionomycin, 45 min, higher = more signal.
NADPH oxidase 5 (Homo sapiens), sequence (Q96PH1 whole entry, looked up): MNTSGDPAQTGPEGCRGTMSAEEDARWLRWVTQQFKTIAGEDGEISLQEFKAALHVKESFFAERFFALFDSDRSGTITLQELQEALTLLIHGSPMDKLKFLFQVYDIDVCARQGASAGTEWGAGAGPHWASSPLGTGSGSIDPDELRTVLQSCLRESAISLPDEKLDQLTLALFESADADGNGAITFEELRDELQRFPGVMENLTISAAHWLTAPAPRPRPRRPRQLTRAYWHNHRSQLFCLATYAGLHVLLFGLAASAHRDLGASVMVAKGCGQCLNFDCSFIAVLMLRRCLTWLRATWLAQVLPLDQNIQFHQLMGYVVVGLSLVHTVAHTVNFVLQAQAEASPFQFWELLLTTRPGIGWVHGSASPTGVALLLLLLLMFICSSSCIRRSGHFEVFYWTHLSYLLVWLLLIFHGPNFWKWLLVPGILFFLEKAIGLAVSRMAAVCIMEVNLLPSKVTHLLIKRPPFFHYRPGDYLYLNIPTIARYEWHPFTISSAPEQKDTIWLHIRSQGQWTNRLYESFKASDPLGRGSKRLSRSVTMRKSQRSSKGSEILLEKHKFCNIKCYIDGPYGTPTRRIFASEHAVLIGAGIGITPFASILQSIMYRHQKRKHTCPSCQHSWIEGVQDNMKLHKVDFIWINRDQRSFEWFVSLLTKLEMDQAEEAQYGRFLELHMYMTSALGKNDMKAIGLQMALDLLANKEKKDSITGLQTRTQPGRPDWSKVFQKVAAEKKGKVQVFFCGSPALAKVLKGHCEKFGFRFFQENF

Streptavidin (Streptomyces avidinii), sequence (P22629 whole entry, looked up): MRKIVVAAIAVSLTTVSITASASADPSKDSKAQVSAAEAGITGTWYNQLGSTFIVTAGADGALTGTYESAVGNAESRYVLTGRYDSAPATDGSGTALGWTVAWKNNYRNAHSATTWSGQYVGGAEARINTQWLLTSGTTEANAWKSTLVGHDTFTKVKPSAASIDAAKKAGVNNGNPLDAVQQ
NADPH oxidase 2 (Homo sapiens), sequence (P04839 whole entry, looked up): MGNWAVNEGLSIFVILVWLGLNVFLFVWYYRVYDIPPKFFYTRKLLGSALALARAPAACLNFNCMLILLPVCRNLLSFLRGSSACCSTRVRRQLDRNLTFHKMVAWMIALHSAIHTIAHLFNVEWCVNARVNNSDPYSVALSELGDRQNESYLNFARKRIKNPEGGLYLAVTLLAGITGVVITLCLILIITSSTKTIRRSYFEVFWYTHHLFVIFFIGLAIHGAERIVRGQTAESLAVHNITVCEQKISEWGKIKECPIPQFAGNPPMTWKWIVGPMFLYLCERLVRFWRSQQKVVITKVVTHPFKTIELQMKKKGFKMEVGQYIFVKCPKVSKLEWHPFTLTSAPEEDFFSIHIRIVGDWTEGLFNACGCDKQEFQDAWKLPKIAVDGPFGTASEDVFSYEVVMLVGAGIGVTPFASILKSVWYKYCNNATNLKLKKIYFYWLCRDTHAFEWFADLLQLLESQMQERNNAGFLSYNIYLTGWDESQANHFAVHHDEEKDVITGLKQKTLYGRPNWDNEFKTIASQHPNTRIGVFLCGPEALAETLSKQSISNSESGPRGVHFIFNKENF
Torsin-1A (Homo sapiens), sequence (O14656 whole entry, looked up): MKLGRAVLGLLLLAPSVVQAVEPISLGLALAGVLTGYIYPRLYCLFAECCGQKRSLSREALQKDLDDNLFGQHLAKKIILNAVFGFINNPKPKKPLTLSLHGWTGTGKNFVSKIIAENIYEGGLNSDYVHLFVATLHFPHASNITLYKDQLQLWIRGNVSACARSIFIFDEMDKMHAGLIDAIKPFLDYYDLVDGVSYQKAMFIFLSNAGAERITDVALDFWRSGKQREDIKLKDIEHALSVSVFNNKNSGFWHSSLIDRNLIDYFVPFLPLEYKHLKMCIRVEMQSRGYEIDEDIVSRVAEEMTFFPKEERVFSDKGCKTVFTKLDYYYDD

Turning to `[N-]=[N+]=Nc1ccccc1[C@@H]1OC(c2ccc(OCCCO)cc2)=N[C@]1(Cc1ccccc1)C(=O)N1CCCCC1`, the composite z-score in [1] came out at 0.906; in [6], 1.38; in [7], 0.134; with Torsin-1A (Homo sapiens) [8] it was 0.551; in the assay with Torsin-1A (Homo sapiens) [9], 1.37; in [10], 1.15. The compound further displayed a composite z-score in assay [12] of 0.282. Besides, the z-score in assay [2] is -4.4 (inactive); in assay [3] it was 0.316 (inactive); in assay [4], 0.241 (inactive); in [5] it was -0.894 (inactive); in [11] it was 0.227 (inactive); in assay [13], 32.6 (active). For the same compound, the z-score in assay [14] was 32.7 (active); in assay [15], 3.01 (inactive); in [16], 4 (inactive); in [17], 0.328; in [18] it was -1.43 (inactive); in assay [19], -0.743 (inactive). This compound came in with a z-score in assay [20] of -1.77.
`COC(=O)[C@@]1(Cc2ccc(F)cc2)[C@H]2c3cc(C(=O)N4CCCC4)n(CCc4c[nH]c5ccccc45)c3C[C@H]2CN1C(=O)c1ccccc1`: the composite z-score was 0.407 in assay [1]; 1.91 in assay [6]; 0.668 in assay [7]; -0.0812 in the assay with Torsin-1A (Homo sapiens) [8]; 0.321 with Torsin-1A (Homo sapiens) [9]; -0.393 in [10]. This compound also yielded a composite z-score in assay [12] of 1.04. Further, the z-score in assay [2] was -3.01 (inactive); in assay [3] it was 1.82 (inactive); in assay [4], 0.587 (inactive); in [5], 0.668 (inactive); in assay [11] it was -2.35 (inactive); in assay [13], 2.02 (inactive). Also, the z-score in assay [14] is 0.946 (inactive); in assay [15], 0.805 (inactive); in assay [16], 1.06 (inactive); in [17], -0.142; in assay [18], 0.515 (inactive); in [19], 0.988 (inactive). The z-score in [20] is 1.9.
With `CCOc1cc(C(O)C2C=CC3C(=O)NC(=O)C3N2Nc2ccc(Cl)cc2Cl)ccc1O` (stereo not given), the composite z-score was -0.0753 in assay [1]; -0.431 in assay [6]; 0.0427 in [7]; -0.662 with Torsin-1A (Homo sapiens) [8]; -0.141 in the assay with Torsin-1A (Homo sapiens) [9]; -0.479 in [10]. Moreover, the composite z-score in [12] was -0.101. Besides, the z-score in assay [2] is 0.625 (inactive); in assay [3] it was -0.542 (inactive); in [4] it was 1 (inactive); in assay [5] it was -0.323 (inactive); in [11], -1.36 (inactive); in assay [13] it was 0.588 (inactive). Further, the z-score is 0.0352 (inactive) in [14]; 0.0675 (inactive) in assay [15]; 1.1 (inactive) in assay [16]; -1.04 in [17]; -1.26 (inactive) in [18]; -1.88 (inactive) in assay [19]. The z-score in assay [20] is -2.05.
As for `CCCCC(CC)C(O)C1C=CC2C(=O)N(c3ccccc3)C(=O)C2N1Nc1ccccc1F` (stereo not given), the composite z-score in [1] was 0.507; in [6], 0.0844; in assay [7], -0.128; with Torsin-1A (Homo sapiens) [8], 0.136; in the assay with Torsin-1A (Homo sapiens) [9], 0.663; in assay [10] it was -0.045. Further, in assay [12], the composite z-score was -0.0576. The z-score was -2.32 (inactive) in assay [2]; -0.786 (inactive) in assay [3]; -0.433 (inactive) in [4]; -0.208 (inactive) in [5]; 0.351 (inactive) in assay [11]; 0.741 (inactive) in assay [13]. In addition, the z-score in [14] was -0.686 (inactive); in [15], -0.42 (inactive); in assay [16] it was -1.57 (inactive); in assay [17] it was 0.434; in [18], -0.157 (inactive); in assay [19] it was 0.143 (inactive). The compound also came in with a z-score in assay [20] of 1.01.
`CC(C)N1C(=O)C[C@@](C(=O)NC2CC2)(c2ccc([N+](=O)[O-])cc2)[C@H]1c1ccc(CO)cc1`: the composite z-score in assay [1] was -0.0471; in assay [6] it was -0.677; in assay [7], -0.252; with Torsin-1A (Homo sapiens) [8], -1.39; with Torsin-1A (Homo sapiens) [9], 1.4; in assay [10] it was -0.161. The composite z-score in [12] was -0.231. The z-score in assay [2] is -4.5 (inactive); in assay [3], -0.0956 (inactive); in assay [4], 1.82 (inactive); in [5] it was -0.673 (inactive); in [11], 1.3 (inactive); in assay [13], 2.45 (inactive). The z-score in [14] was -0.224 (inactive); in assay [15] it was 2.85 (inactive); in assay [16], -0.9 (inactive); in assay [17], 2.28; in assay [18], -0.281 (inactive); in [19], -1.89 (inactive). The z-score in assay [20] was -1.78.
